The source made the active and inactive calls. How the source made its calls: active means hit-call score of the fitted dose curve at least 0.9, where 1 is the maximum; inactive means score below 0.9.
Assay: BSK_4H_SRB: Viability Assessment in the BioMAP Diversity Plus: 4H Assay (AID 2283027);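 further: cells exposed to compound for 24 h before staining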;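 on AC50: curves fitted both ways versus DMSO so AC50 may be loss or gain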
Conditions: primary human endothelial cells (HUVEC)
Description: BSK_4H is a cell-based, multiplexed-readout assay that uses umbilical vein endothelium, a human vascular primary cell, with measurements taken at 24 hours after chemical dosing in a 96-well plate.BSK_4H_SRB is an assay component measured in the BSK_4H assay. It measures […] related to cell death using Sulforhodamine staining technology.Data from the assay component BSK_4H_SRB was analyzed into 1 assay endpoint. This assay endpoint, BSK_4H_SRB, was analyzed with bidirectional fitting relative to DMSO as the negative control and baseline of activity. Using a type of viability reporter, gain or loss-of-signal activity can be used to understand changes in the signaling. Furthermore, this assay endpoint can be referred to as a primary readout, because this assay has produced multiple assay endpoints where this one serves a signaling function. To generalize the intended target to other relatable targets, this assay endpoint is annotated to the cell morphology intended target family, where the subfamily is cell conformation.
The levels of cell surface (or secreted, indicated by the prefix "s") biomarker endpoints were measured by ELISA. Overt cytotoxicity to cells in confluent adherent cultures (all systems other than the BT system) was assessed by measuring total protein levels using sulforhodamine B (SRB) staining in parallel cultures at the time of biomarker measurements, indicated as SRB endpoints. For proliferation assays for adherent cell types, individual cell types are cultured at sub-confluence and relative cell numbers quantified by SRB staining at time points optimized for each system (48 h: 3C and CASM3C systems; 72 h: BT and HDF3CGF systems; 96 h: SAg system). SRB was performed by staining cells with 0.1% SRB after fixation with 10% TCA and reading wells at 560 nm.Viability and proliferation of PBMC (T cells) was quantified by Alamar Blue reduction for the SAg and BT systems. For PBMC viability (referred to as PBMC Cytotoxicity within the assay endpoint names), cells were plated (75,000/well in a 96-well plate) and then chemical samples added for 1 h before addition of activators, SEB and TSST-1 (20 ng/mL final concentration each). Cells were incubated for 90 h. Then, Alamar Blue (20 uL/well) (Invitrogen, Cat DAL1100) was added for 6 h, and the plates were read with a fluorescence microplate reader at 546/580 nm (excitation/emission). For PBMC proliferation, cells were plated and activated as above but incubated for only 16 h prior to addition of Alamar Blue. Plates were read after 6 h.

SMILES	outcome	AC50
Cc1ccc(O)cc1C	inactive	
CCCCc1ccccc1	inactive	
CC(Cl)(Cl)C(=O)O	inactive	
CC(O)C(F)(F)C(F)(F)F (stereo not given)	inactive	
CCCCN(CCCC)N=O	inactive	
COCCOCCO	inactive	
O=S(=O)(F)C(F)(F)C(F)(F)C(F)(F)C(F)(F)C(F)(F)C(F)(F)C(F)(F)C(F)(F)F	inactive	
O=S1(=O)OCC2C(CO1)C1(Cl)C(Cl)=C(Cl)C2(Cl)C1(Cl)Cl (stereo not given)		12.3 µM (active)
CC(C)(C)c1ccc(O)cc1	inactive	
CCOS(=O)(=O)OCC	inactive	
O=C(O)C1C(C(=O)O)C2(Cl)C(Cl)=C(Cl)C1(Cl)C2(Cl)Cl (stereo not given)	inactive	
O=P(Oc1ccccc1)(Oc1ccccc1)Oc1ccccc1		28.8 µM (active)
CSC(C)(C)C=NO	inactive	
OCC(F)(F)OC(F)(F)C(F)(F)OC(F)(F)CO	inactive	
ClC(Cl)=C(c1ccc(Cl)cc1)c1ccccc1Cl		12.6 µM (active)
ClC(Cl)c1ccccc1	inactive	
C=CC(=O)OCC(F)(F)C(F)F	inactive	
CCOC(=O)c1ccccc1C(=O)OCC	inactive	
O=C(O)C(Cl)Cl	inactive	
O=P(OCC(Br)CBr)(OCC(Br)CBr)OCC(Br)CBr (stereo not given)		1.54 µM (active)

SMILES	outcome	AC50
Cc1ccc([N+](=O)[O-])cc1C	inactive	
CC(C)Nc1ccc(Nc2ccccc2)cc1		9.88 µM (active)
CCCCC(CC)COP(=O)(Oc1ccccc1)Oc1ccccc1 (stereo not given)		20 µM (active)
c1nc[nH]n1	inactive	
CC(Cc1ccc(OCC(=O)O)cc1)NCC(O)c1csc(C(F)(F)F)n1 (stereo not given)	inactive	
O=c1ssc(Cl)c1Cl		5.42 µM (active)
CCN(CC)c1ccccc1	inactive	
Nc1ccc2ccccc2c1	inactive	
O=C(O)C(F)(F)OC(F)(F)C(F)(F)OC(F)(F)F	inactive	
O=C(O)C(F)(OC(F)(F)C(F)(F)C(F)(F)F)C(F)(F)F (stereo not given)	inactive	
Nc1cc2c3c(c1)C(c1ccccc1)=N[C@@H](NC(=O)c1cccnc1)C(=O)N3CC2	inactive	
FC(F)(F)C(F)(C(F)(F)F)C(F)(F)C(F)(F)CC1CO1 (stereo not given)	inactive	
O=[N+]([O-])c1ccc(Cl)c(Cl)c1	inactive	
O=P1(N(CCCl)CCCl)NCCCO1 (stereo not given)	inactive	
Cc1ccc(N)cc1N	inactive	
ClC(Cl)(Cl)c1ccccc1	inactive	
CCC1(c2ccccc2)C(=O)N=C(O)NC1=O (stereo not given)	inactive	
N#Cc1c(-c2ccc(Cl)cc2)[nH]c(C(F)(F)F)c1Br		0.0374 µM (active)
O=[N+]([O-])c1ccccc1	inactive	
CC(C)(C)c1ccccc1OP(=O)(Oc1ccccc1)Oc1ccccc1		11.1 µM (active)

From PubChem BioAssay (EPA / NIEHS)
